We go through 40 compounds from PubChem BioAssay (NCI).

About 83,000 compounds went through this panel and 20% of them were active in at least one assay; those are over-represented in the sample as a whole.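 Method: cells in 96-well plates; compound added at one concentration; 48 h incubation; percent growth measured; values under 10 scored active.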 The source made the active and inactive calls.

In this assay the test system is MDA-MB-468 breast. In words: NCI-60 one-dose screen, 48 h (100 = growth as untreated, 0 = no growth, -100 = all killed). Particulars: 10 µM unless noted.
For `CCC(C)Nc1ccc(N)cc1` (stereo not given), the growth is -30.9% (active).
Consider `CCN1C(=O)N(CC)C2Nn3c(s/c(=C\c4ccccc4F)c3=O)=NC21` (stereo not given), for which the growth was 28.9% (inactive).
With `O=C(Nc1ccc(Oc2cccc(Cl)c2)c(Cl)c1)c1cccnc1`, the growth is -9.21% (active).
As for `N#Cc1c(NCc2ccccc2I)sc2c1CCCCC2`, the growth was 97.1% (inactive).
Regarding `Cc1ccc(NC(=O)/C=C/c2ccccc2)c(C(N)=O)c1`, the growth was 22.5% (inactive).
For `COc1cc(C2=Nc3c(N)nc(N)nc3NC(c3cccc(Nc4ccnc5cc(C(F)(F)F)ccc45)c3)C2)cc(OC)c1OC` (stereo not given), the growth is 68.1% (inactive).
Take `CCOC(=O)c1cnc2ccc(Br)cc2c1Nc1cccc(S(=O)(=O)NC)c1`: the growth is 90.8% (inactive).
As for `O=C(NC1=CC(=O)c2ccccc2C1=O)c1ccccc1`, the growth is -91% (active).
For the compound `CCOP(=O)(OCC)OC[C@]12CCC(C)(C)C[C@H]1C1=CC[C@@H]3[C@@]4(C)CC[C@H](OP(=O)(OCC)OCC)C(C)(C)[C@@H]4CC[C@@]3(C)[C@]1(C)CC2`, the growth was 40.9% (inactive).
As for `CN1CCN(CC(=O)N(C)c2ccc(N=C(c3ccccc3)c3c(O)[nH]c4ccc(C#N)cc34)cc2)CC1`, the figure is 93.8% (inactive); as for `COc1cc(-c2csc(NC(=O)c3cc(F)cc(C(F)(F)F)c3)n2)cc(OC)c1OC`, -1.52% (active).
In the case of `O=C(NCCNc1nccc(-c2c(-c3cccc(O)c3)nc3sccn23)n1)c1ccc(N2CCOCC2)c(C(F)(F)F)c1`, the growth was 50.2% (inactive).
On to `CCN(CC)c1ccc(/C=N/N=C(N)N)cc1`, for which the growth was 26% (inactive).
For the compound `O=C(CC(=O)c1ccccc1F)Nc1ccc([N+](=O)[O-])cc1`, the growth was 90.9% (inactive).
Regarding `O=C(NCCN1CCCC1)n1cc(-c2ccncc2)c(-c2cc(O)cc(Cl)c2)n1`, the growth was 75.8% (inactive).
To `CCCCCCCCCCCCCCCCCc1nccn1CCO` belongs 91.5% (inactive); to `CCOP(=O)(OCC)OC[C@]12CCC(C)(C)C=C1[C@H]1CC[C@@H]3[C@@]4(C)CC[C@H](OP(=O)(OCC)OCC)C(C)(C)[C@@H]4CC[C@@]3(C)[C@]1(C)CC2`, -16.8% (active).
With `CCc1oc2ccccc2c1C(=O)c1cc(Br)c(O)c(Br)c1`, the growth is 6.28% (active).
For the compound `CCCCN(CCC)CCCCCCCCCCN1CCCc2ccccc21`, the growth is 65.6% (inactive).
To `O=C(Nc1cccc(-n2cc(-c3ccncc3)c(-c3ccc(O)c(Cl)c3)n2)c1)c1cc(C(F)(F)F)cc(C(F)(F)F)c1` belongs 61.6% (inactive).
Turning to `COc1ccc(-c2ccc(-c3ccc(C(=N)N)o3)o2)cc1`, the growth was 15.3% (inactive).
To `OCC1CCC(O)C(CO)N1` (stereo not given) belongs 104% (inactive); to `O=S1(=O)OC(c2cc(Cl)c(O)c(Br)c2)(c2cc(Cl)c(O)c(Br)c2)c2ccccc21`, 118% (inactive); to `O=c1[nH]c(Cl)nc2c1cnn2-c1ccccc1`, 101% (inactive).
In the case of `COc1cc(OC)c2sc(-c3ccc(-n4cncc4-c4ccc(N)cc4)cc3)nc2c1`, the growth was 67.3% (inactive).
Turning to `COc1ccc(C(=O)/C=C/c2cn(-c3ccccc3)nc2-c2cccc(Nc3ccnc4cc(Cl)ccc34)c2)cc1`, the growth is 75.7% (inactive).
`Cc1ccccc1CCO`: the growth is 97.5% (inactive).
With `Nc1ccc(-c2cc3c(NCc4ccccc4)ncnc3s2)cc1`, the growth was 4.36% (active).
For `[N-]=[N+]=Nc1ncc(-c2ccc(C(F)(F)F)cc2)c(NC2CCCCCC2)n1`, the growth was 28.9% [100 µM] (inactive).
Take `CN1CCN(c2ccc3nc(-c4ccc5nc(-c6ccc(C(F)(F)F)cc6)[nH]c5c4)[nH]c3c2)CC1`: the growth was 50.6% (inactive).
On to `CCCCCCCCCCN=C(c1ccc(N(C)C)cc1)c1ccc(N(C)C)cc1`, for which the growth is -8.69% (active).
Take `COc1ccc2c(c1)CC/C(=C\c1cncc(Br)c1)C2=O`: the growth was 99.4% (inactive).
In the case of `Cc1ccc(Nc2cc(=S)nc(N)[nH]2)cc1C`, the growth is 84.8% (inactive).
As to `Cc1ccc(Nc2ccc(O)c3c2C(=O)c2c(O)ccc(Nc4ccc(C)cc4)c2C3=O)cc1`, the growth is 95.8% (inactive).
With `CCC(=C(c1ccc(OCCN2CCCC2)cc1)c1ccc(OCCN2CCCC2)cc1)c1ccc(Cl)cc1`, the growth is -53.5% (active).
In the case of `COC(=O)c1nc(N)nc(C(=O)OC)c1C(=O)c1cccc2ccccc12`, the growth was 97.6% (inactive).
Consider `Nc1nc(N(Cc2ccccc2)c2ccccc2)c2cn[nH]c2n1`, for which the growth is 33.3% (inactive).
With `CN1CCC(OC2c3ccccc3CCc3ccccc32)CC1`, the growth is 89.6% (inactive).
In the case of `CCCc1cc2c(cc1Br)OCO2`, the growth was 115% (inactive).
As for `COc1cc(/C=C/c2cc(O)c(C(C)=O)c(O)c2)cc2c1O[C@]1(C)CC[C@@H](O)C(C)(C)[C@H]1C2`, the growth was 77.6% (inactive).
